Test results as given in PubChem BioAssay.
The source made the active and inactive calls. No rule for the calls is given here.

target: Pantothenate synthetase (Mycobacterium tuberculosis (strain ATCC 25618 / H37Rv)) (UniProt P9WIL5); assay: Coupled enzyme confirmation of inhibitors against recombinant Mtb PanC (AID 375); conditions: coupled enzyme assay; at 10 µM, active compounds read high;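 also: 0% = full reaction with vehicle and 100% = no enzyme background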
Sequence (P9WIL5 whole entry, looked up): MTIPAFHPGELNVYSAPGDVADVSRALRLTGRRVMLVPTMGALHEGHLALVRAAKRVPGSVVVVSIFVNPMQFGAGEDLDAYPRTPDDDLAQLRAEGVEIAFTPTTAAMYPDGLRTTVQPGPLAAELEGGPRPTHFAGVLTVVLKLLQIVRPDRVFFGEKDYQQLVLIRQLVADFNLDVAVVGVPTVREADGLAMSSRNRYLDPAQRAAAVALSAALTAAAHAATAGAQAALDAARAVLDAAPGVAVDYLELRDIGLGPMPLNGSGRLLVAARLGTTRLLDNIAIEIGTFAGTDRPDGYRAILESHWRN

SMILES	inhibition
CNC(=O)C1C2C=CC3(O2)C1C(=O)N(C1CC1)C3C(=O)NCc1ccc(OC)cc1 (stereo not given)	0% (inactive)
COCCn1c(COc2ccc(Cl)cc2)nnc1SCC(N)=O	0% (inactive)
COc1ccc(S(=O)(=O)N2CCN(CC(=O)Nc3ccc(F)c(F)c3)CC2)cc1	7% (inactive)
COC(=O)c1ccc2ncccc2c1	0% (inactive)
CCOc1ccc(NC(=O)CCN2CCN(c3ccccc3)CC2)cc1	0% (inactive)
O=S(=O)(c1ccc(OCC(O)CN2CCc3ccccc3C2)cc1)N1CCOCC1 (stereo not given)	9% (inactive)
COc1ccccc1C(=O)NCC(c1cccnc1)N(C)C (stereo not given)	0% (inactive)
Cc1cccc(Cc2c(C)nc3nc(SCC(=O)NCc4ccco4)nn3c2C)c1	2% (inactive)
CCOc1ccc(OCc2ccc(C(=O)Nc3cccc(C)n3)o2)cc1	7% (inactive)
CCOC(=O)N1CCN(C(=O)c2ccc3c(=O)n(Cc4ccc(OC)cc4)c(=S)[nH]c3c2)CC1	4% (inactive)
CCCCOC(=O)Cn1c(=O)oc2ccc(C)cc21	0% (inactive)
Cc1ccc(-n2c(=O)[nH]c3c(C(N)=O)nc(CC(C)C)nc32)cc1	0% (inactive)
COC(=O)c1ccc(C(=O)OC)c(NC(=O)Nc2ccc3c(c2)OCO3)c1	0% (inactive)
CNC(=O)CSc1nnc(-c2cc3c(C)nn(-c4ccccc4)c3s2)n1C	2% (inactive)
Cc1ccc(Oc2ccc(-c3nc(N)nc(N)n3)cc2)cc1	7% (inactive)
Cc1ccnc(NC(=O)Nc2ccc(F)cc2)c1	0% (inactive)
Cc1ccc2[nH]c(=O)c(CN(CCCN3CCOCC3)C(=O)Nc3cccc(Cl)c3)cc2c1	0% (inactive)
CCCCCC1CC(CC(=O)O)C(=O)O1 (stereo not given)	6% (inactive)
COc1cc(N2C(=O)CSC23C(=O)Nc2ccccc23)cc(OC)c1OC (stereo not given)	0% (inactive)
Cc1nn(-c2ccc(F)cc2)c2sc(C(=O)OCC(=O)N3CCC(C)CC3)cc12	0% (inactive)

SMILES	inhibition
CCc1nnc(NC(=O)c2ccc(-c3cccc(C(F)(F)F)c3)o2)s1	0% (inactive)
CCOc1ccc(NC(=O)CSc2nnc(Cc3cccn3C)n2-c2ccc(OC)cc2)cc1	1% (inactive)
CCOC(=O)c1sc(N2C(=O)C(O)=C(C(=O)c3ccco3)C2c2ccccc2)nc1C (stereo not given)	0% (inactive)
O=C(NCc1ccco1)C1CC(=O)N(c2ccc(F)cc2)C1 (stereo not given)	4% (inactive)
CCOC(=O)N1CCC(NC(=O)c2ccc(CS(=O)(=O)c3c(Cl)cccc3Cl)o2)CC1	0% (inactive)
COc1ccccc1N1CCN(c2cc(N3CCCC3)nc(C)n2)CC1	0% (inactive)
O=C1c2ccccc2C(=O)N1Cc1nc2ccccc2c(=O)n1CCN1CCOCC1	1% (inactive)
O=C(CCn1cccc1)N1CCc2ccccc21	0% (inactive)
CC(=O)c1cc(C#N)c(SCC(=O)OC(C)C)nc1C	4% (inactive)
COc1cccc(NC(=O)CN2CCN(c3ccccc3F)CC2)c1	4% (inactive)
CCCCN(Cc1cc2cc(OC)ccc2[nH]c1=O)C(=O)c1ccccn1	1% (inactive)
Cc1c(NC(=O)C2CCCNC2=O)c(=O)n(-c2ccccc2)n1C (stereo not given)	0% (inactive)
Cc1nc(-c2cnn(-c3ccccc3)c2)c2cc(C)oc2n1	2% (inactive)
Cc1nnc(NC(=O)CCC(=O)N2CCC(C)CC2)s1	0% (inactive)
C=CCOc1nc2c(c(=O)n(C)c(=O)n2C)n1Cc1c(Cl)cccc1Cl	1% (inactive)
CC1(C)C2CCC1(C)C(OC(=O)CSc1nc(N)cc(=O)[nH]1)C2 (stereo not given)	0% (inactive)
CCCC1O[C@@H]2C[C@H]3[C@@H]4CCC5=CC(=O)C=C[C@]5(C)[C@H]4[C@@H](O)C[C@]3(C)[C@]2(C(=O)CO)O1 (stereo not given in full)	4% (inactive)
COCCNC(=O)CN(C)S(=O)(=O)c1ccc2c(c1)OCCO2	7% (inactive)
CCOC(=O)c1sc2nc(SCC#N)n(CCCN3CCCC3=O)c(=O)c2c1C	0% (inactive)
NC(=O)C1CCN(c2nc(-c3ccccc3)nc3ccccc23)CC1	0% (inactive)
